# Bioassay records (PubChem)
# Most compounds without a hit are left out; they make up all but 2.3% or so of the library.
# A549 viability – Nrf2 qHTS screen for inhibitors: counterscreen for cytotoxicity; A549 ARE-Fluc cells, CellTiter-Fluor viability, 18-24 h; Potency, µM (highest dose often 46 µM), without a hit: at the top dose activity change, negative = cytotoxicity, hits mostly inhibitors; 390,000 tested, 0.16% active; further: on the % scale 0 is the no-effect control and ±100 the full control effect
#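 Cytotoxicity counterscreen: CellTiter-Fluor fluorescence was measured in A549 ARE_Fluc cells after 18-24 h of compound exposure in a concentration series. The subsequent BugLite luminescent read reports ARE-luciferase activity.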
# Nrf2 ARE act – qHTS of Nrf2 Activators; 410,000 tested, 0.31% active; Potency, µM (highest dose often 46.1 µM), inactives show at the highest dose activation, hits mostly activators; AID 624171, 2012; AREc32 ARE-luciferase reporter (MCF7-derived line), luminescence, 24 h; further: % of control where 0% means no effect; nearly all actives have a fitted effect of over 65% in size
#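 Reporter line AREc32 (ARE-Fluc), seeded overnight in OPTI-MEM with 5% FBS; compound pin-transferred, 24 hr at 37 deg C, 5% CO2; luminescent read-out.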
# Nrf2 block – Nrf2 qHTS screen for inhibitors; AID 504444, 2011; A549 ARE-Fluc reporter, luciferase luminescence, 18-24 h; 360,000 tested, 2.1% active; Potency, µM (series often up to 46 µM), for inactives: at the highest dose activity change, negative = inhibition, actives largely listed as inhibitors; further: on the % scale 0 is the no-effect control and ±100 the full control effect; nearly all actives have a fitted effect of over 60% in size
#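 Concentration-response testing used A549 ARE_Fluc cells at 5000 cells/well. Following an 18-24 h compound incubation, viability was read by fluorescence (Ex 405/Em 525) and luciferase output by luminescence.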
# Rango-impB inh – qHTS Assay for Inhibitors of Rango (Ran-regulated importin-beta cargo) - Importin beta complex formation; 340,000 tested, 0.031% active; AID 540263, 2011; Importin subunit beta-1 (Homo sapiens), Q14974; Potency, µM (series often up to 92.2 µM), for inactives: at the highest dose inhibition of complex formation; Rango CFP/YFP FRET sensor + importin beta, 45 min; calls by dose curve;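 further: 0% = DMSO wells and 100% = buffer wells lacking importin beta; nearly all actives have a fitted effect of over 15% in size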
# Target sequence (Q14974 whole entry, looked up): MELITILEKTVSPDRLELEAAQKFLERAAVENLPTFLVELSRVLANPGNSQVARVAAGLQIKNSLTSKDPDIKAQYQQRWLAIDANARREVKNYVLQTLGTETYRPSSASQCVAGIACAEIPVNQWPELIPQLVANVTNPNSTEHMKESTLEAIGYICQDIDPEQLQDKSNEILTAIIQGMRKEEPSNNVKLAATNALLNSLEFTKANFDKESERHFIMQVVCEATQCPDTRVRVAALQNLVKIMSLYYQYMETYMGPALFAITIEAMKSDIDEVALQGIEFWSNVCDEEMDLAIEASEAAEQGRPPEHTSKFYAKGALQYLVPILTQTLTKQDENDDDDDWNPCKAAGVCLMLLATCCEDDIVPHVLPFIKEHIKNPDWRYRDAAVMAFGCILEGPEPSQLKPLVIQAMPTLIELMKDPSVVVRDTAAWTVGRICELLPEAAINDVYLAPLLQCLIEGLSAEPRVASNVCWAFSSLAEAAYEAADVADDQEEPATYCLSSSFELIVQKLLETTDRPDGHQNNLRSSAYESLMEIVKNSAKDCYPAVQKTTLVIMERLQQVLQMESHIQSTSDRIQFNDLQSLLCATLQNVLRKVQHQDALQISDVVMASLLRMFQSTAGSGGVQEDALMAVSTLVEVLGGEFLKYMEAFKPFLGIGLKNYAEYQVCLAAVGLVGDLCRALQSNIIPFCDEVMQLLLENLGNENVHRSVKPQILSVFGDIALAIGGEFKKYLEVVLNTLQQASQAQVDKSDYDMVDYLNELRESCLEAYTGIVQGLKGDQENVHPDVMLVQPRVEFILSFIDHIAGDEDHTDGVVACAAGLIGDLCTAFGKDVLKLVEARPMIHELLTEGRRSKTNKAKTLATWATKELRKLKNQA
#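 FRET biosensor (snurportin 1 IBB flanked by EYFP and cerulean), 50 nM, with compound 5 min, then 0.125 microM importin beta in PBS, 1 mM DTT, 0.02% Tween-20, 0.1% BSA. CFP/YFP ratio read after 45 min at room temperature; pre-read flags interference.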
# Rango release inh – qHTS Assay for Inhibitors of RanGTP induced Rango (Ran-regulated importin-beta cargo) - Importin beta complex dissociation. Snurportin-1 (Homo sapiens) + GTP-binding nuclear protein Ran (Homo sapiens) + Importin …. Biochemical FRET Rango-importin beta, RanGTP-induced dissociation. Potency, µM (highest dose often 46.1 µM), without a hit: at the top dose activity change, negative = inhibition. 340,000 tested, 0.071% active; calls by dose curve; further: % of control where 0% means no effect; nearly all actives have a fitted effect of over 45% in size
#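 Rango (0.1 uM)–importin beta (0.25 uM) complex; RanGTP-RCC1 trigger; 45 min RT; CFP/YFP FRET read.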
# * hit, by the source's call; u = inconclusive; x = no result given; [ ] = dose if it differs, or a comment. Unless noted, the call rests on the fitted dose curve; in most records, active means well fitted curve in the direction sought with a large enough effect; inconclusive means small, poorly fitted or top-dose-only effect, or another doubt; inactive means no such curve, though single readings can be large; an effect the other way counts as inactive or inconclusive. Potency means the concentration at half of the fitted maximal effect.
SMILES,A549 viability,Nrf2 ARE act,Nrf2 block,Rango-impB inh,Rango release inh
O=C(Nc1ccccn1)c1ccc(S(=O)(=O)c2ccc(Cl)cc2)cc1,-12%,3%,5.8µM*,0%,-7%
CC(=O)Nc1cccc(NC(=O)c2c(-c3ccccc3)c(-c3ccccc3)nn(C)c2=O)c1,0%,0%,-4%,x,x
O=C(Nc1ccccn1)c1ccc(Cl)c(S(=O)(=O)N2CCc3ccccc32)c1,-23%,-1%,21µM*,1%,-6%
COCCCn1c2nc3ccccc3nc2c2c(=O)n(-c3ccccc3OC)cnc21,15%,0%,x,-2%,19%
CC1CCc2c(sc(NC(=O)c3cc(-c4cccc(Cl)c4)on3)c2C(N)=O)C1 (centres undefined),5%,19%,4%,x,x
CNC(=O)c1ccc(Nc2nc(-c3ccccc3)nc3ccccc23)cc1,-24%,5%,23µM*,-4%,2%
Cc1ccc(-n2ncc3c2CCCC3NC(=O)c2ccoc2)cc1C (centres undefined),-11%,0%,u,-2%,-6%
O=C(Nc1ccc(N2CCOCC2)nc1)c1ccc(Cl)cc1,-20%,0%,21µM*,-3%,-3%
COc1cccc(NC(=O)c2ccncc2)c1,-10%,0%,8%,2%,1%
CCCCC[n+]1ccn(C2=C([O-])c3ccccc3C(=O)/C2=N\S(=O)(=O)c2ccccc2)c1,u,-2%,u,0%,-8%
COc1ccc(-c2oc3ncnc(NCCCN(C)C)c3c2-c2ccc(OC)cc2)cc1,-15%,-1%,u,1%,0%
Cc1ccc(C(=O)NC(=S)/C=C2\N(C)c3ccccc3C2(C)C)cc1,u,0%,18µM*,u,u
COc1ccccc1N=Nc1ccc(O)c2ncccc12,-15%,u,-26%,1%,-20%
Cc1nn(C)c(C(=O)Nc2ccc(S(=O)(=O)NC34CC5CC(CC(C5)C3)C4)cc2)c1Br,u,0%,15µM*,0%,0%
COc1cc(C(=O)Nc2ccc(C(=O)c3cccs3)cc2)cc(OC)c1OC,-21%,4%,21µM*,-2%,29%
COc1ccc2[nH]cc(CCNC(=O)c3cnn(-c4ccccc4Cl)c3C3CCN(C(=O)OC(C)(C)C)CC3)c2c1,u,4%,u,x,x
CCc1cc2c(=O)c(-c3nc(C)cs3)coc2cc1OC(C)C(=O)NCCO (centres undefined),-1%,0%,13µM*,u,-7%
CCOC(=O)c1ccc(NC(=O)CN(C)S(=O)(=O)c2ccc(Br)s2)cc1,1%,0%,3%,-3%,15%
Cc1cc(C(=O)C(C)OC(=O)c2ccc(NC(=O)CC#N)cc2)c(C)n1-c1ccccc1 (centres undefined),-12%,1%,18µM*,-1%,5%
O=C(NCCN1CCCCC1)c1ccc(Oc2cc(Cl)cc(Cl)c2)o1,9%,0%,7%,-2%,16µM*
CC(=O)c1cccc(NC(=O)Nc2ccc3c(c2)N(C)C(=O)CS3)c1,-1%,0%,13µM*,-1%,10%
O=c1cc(-c2ccccc2F)oc2ccccc12,-6%,u,19%,0%,-8%
CCOC(=O)c1ccc(NC(=S)N2CCSC2c2ccc(Cl)cc2)cc1 (centres undefined),u,3%,21µM*,u,14%
Cc1ccc(NS(=O)(=O)c2ccc3c(c2)CC(C)N3C(=O)C2CCC2)cc1Cl (centres undefined),-16%,2%,21µM*,x,x
CC(C)(C)OC(=O)NCc1ccc(CNC(=O)c2nc[nH]c2C(=O)N2CCN(C(=O)OC(C)(C)C)CC2)cc1,-21%,0%,26µM*,7%,-10%
SMILES,A549 viability,Nrf2 ARE act,Nrf2 block,Rango-impB inh,Rango release inh
Cc1sc2ncn(CCn3cnc4sc(C)c(C)c4c3=O)c(=O)c2c1C,-3%,0%,16µM*,0%,0%
CCOC(=O)N1CCc2c(sc3c2c(=O)n(Cc2ccccc2)c(=O)n3CC(=O)Nc2ccc(F)cc2)C1,-3%,1%,u,x,x
Cc1cc(N2CCC(C(=O)N3CCN(c4cccc(C)c4C)CC3)CC2)n2ncnc2n1,11%[1.84 µM],0%,15µM*,6%,8%
O=S(=O)(c1ccc(Cl)cc1)N1CCN(c2ncnc3sccc23)CC1,-6%,3%,21µM*,3%,7%
CCCN1C(C(=O)c2ccccc2)=C(OC(=O)COc2ccccc2)c2ccccc2S1(=O)=O,u,-2%,23µM*,x,x
O=C(CNC(=O)c1ccc(C(F)(F)F)cc1)OC(C(=O)Nc1cc(C(F)(F)F)ccc1Cl)c1ccccc1 (centres undefined),14%,x,13%,x,x
CCOc1ccccc1NC(=O)c1ccc(NC(=O)c2ccco2)cc1,-2%,0%,23µM*,2%,-16%
C/C(=N\Nc1cc(C(F)(F)F)ccc1Cl)c1ccccc1O,14%,11µM*,3%,0%,-11%
Cc1c(NS(=O)(=O)c2ccc3c(c2)OCCO3)cccc1-c1nc2cccnc2s1,-11%,0%,21µM*,2%,8%
Cc1c(Nc2nc3ccccc3n3c(C)nnc23)cccc1C(=O)O,13%,1%,-16%,x,x
CCn1c(-c2ccc(C)cc2)nn(CC(=O)NCCc2ccccc2)c1=S,u,-1%,23µM*,-3%,10%
CCN(CC)S(=O)(=O)c1cccc(NC(=O)c2ccc(-n3nc(C)cc3C)cc2)c1,u,1%,18µM*,1%,-8%
Cc1ccccc1CN(c1ccc(C(=O)N2CCc3ccccc3C2)cc1)S(C)(=O)=O,-27%,1%,15µM*,-1%,7%
O=C(COC(=O)c1ccc(Cl)c([N+](=O)[O-])c1)NC1CCCC1,3%,3%,-2%,5%,1%
Nc1nc(O)c(N=Nc2ccc(S(N)(=O)=O)cc2)c(=O)[nH]1,-16%,-1%,3%,-4%,-14%
O=C(N/N=C\c1ccc([N+](=O)[O-])s1)c1cncc(Br)c1,23µM*,-1%,16µM*,u,19%
Fc1ccc(CSc2nnc3ccccn23)c(Cl)c1,3%,3%,27%,0%,5%
Cc1ccc(S(=O)(=O)n2nc(OC(=O)c3ccccc3F)cc2N)cc1,-4%,0%,0%,-3%,5%
